Compound activity from PubChem BioAssay.
AMA1 RON2 block = disrupts binding of P. falciparum AMA1 to RON2 | AlphaScreen AMA1-biotinylated RON2 peptide binding | Potency, µM (doses to about 58.2 µM), inactives show at the highest dose activity change, negative = inhibition, most hits filed as inhibitors | AID 720542 | actives 0.2% (n = 360,000); active = well fitted inhibition curve with a large enough effect; inconclusive = small, poorly fitted or top-dose-only effect; inactive = no such curve, though single readings can be large or run the other way;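 note: potency is the fitted concentration of half-maximal effect; 0% = vehicle wells and -100% = peptide control; nearly all actives have a fitted effect of over 45% in size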
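AMA1 (3D7) with his tag at 25 nM final met compounds first, then biotinylated RON2 peptide at 25 nM; detection used donor plus acceptor beads, 10 µg/mL apiece, read by AlphaScreen after 30 min at room temperature.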
MARV entry inh = inhibitors of Marburg virus binding or cell entry. Marburg virus pseudotyped entry inhibition, cell reporter. Potency, µM (doses to about 37.8 µM), for inactives: at the highest dose activity change, negative = inhibition, actives largely listed as inhibitors. actives 1.8% (n = 300,000); calls by dose curve; tested in HEK293 cells; note: potency is the fitted concentration of half-maximal effect; % is set by controls: 0 for no effect and ±100 for the full control effect
LASV entry inh = inhibitors of Lassa virus binding or cell entry | Lassa virus pseudotype entry inhibition, cell reporter | AID 540256 | Potency, µM (doses to about 37.9 µM), for inactives: at the top dose activity change, negative = inhibition, usual class: inhibitors | actives 1.2% (n = 300,000); calls by dose curve; tested in HEK293 cells; note: potency is the fitted concentration of half-maximal effect; % is set by controls: 0 for no effect and ±100 for the full control effect; nearly all actives have a fitted effect of over 50% in size
Cycloheximide cs = affects cycloheximide protein synthesis inhibition readout, counter-screen. cell reporter, cycloheximide protein synthesis inhibition counterscreen. max response, %. actives 12% (n = 300,000); in the data active = max response mostly above about 13%, no sharp cut-off; inactive = mostly below about 14%; note: read at 38.3 µM for the half of the compounds with a filed dose; 0% is about no effect
Shiga inhibitor = Shiga toxin inhibition; inhibition, % at 38.7 µM; Vero cells, Shiga toxin protein synthesis inhibition reporter; actives 9.2% (n = 290,000); AID 2315; in the data active = inhibition mostly above about 28%, no sharp cut-off; inactive = mostly below about 43%; note: 0% is about no effect
Active calls of the source: *; ? = inconclusive; / = no result shown; [ ] = another dose, or the depositor's remark. The sample as a whole holds a higher share of hits than the screen did.

SMILES | AMA1 RON2 block | MARV entry inh | LASV entry inh | Cycloheximide cs | Shiga inhibitor
Oc1c(C(c2ccccc2)N2CCC3(CC2)OCCO3)sc2nc(-c3ccco3)nn12 (stereo unspecified) | / | / | 1%[46.1 µM] | / | /
O=C(/C=C/c1cccc([N+](=O)[O-])c1)c1ccc2c(c1)OCCO2 | -15% | ? | -5% | -1 | -6
COc1cc(C(=O)Nc2ccc(C(C)=O)cc2)c(Br)c(OC)c1OC | -8% | -2% | ? | 42* | 70*
O=C(NCCc1ccc(F)cc1)c1cccs1 | -5% | -12% | 11% | 26* | 91*
O=S(=O)(Nc1cccnc1Cl)c1ccc(F)cc1 | -6% | -4%[46.1 µM] | -7%[46.1 µM] | -6 | 4
COc1cc(NC(=O)CCc2ccccc2)nc(OC)n1 | 7% | ? | 4% | 35* | 48*
N/C(Cc1nc(-c2ccc(Cl)cc2)cs1)=N/O | -5% | 6% | 3% | 41* | 40*
O=C(CNC(=S)NC(=O)c1ccccc1)c1ccccc1 | 38% | ? | 10% | 23* | 44*
COc1ccc(OCCn2cc(C=O)c3ccccc32)cc1 | -8% | ? | ? | -3 | 12
O=C(O)c1ccccc1NS(=O)(=O)c1ccc2ccccc2c1 | ? | -4%[46.1 µM] | 1% | 33* | 64
COc1cc(O)c(C(=O)/C=C/c2ccccc2)c(OC)c1 | ? | / | / | 34* | 70*
O=C(CN1CCN(C(=O)c2ccco2)CC1)Nc1ccccc1 | -4% | -2%[46.1 µM] | -6%[46.1 µM] | -8 | -1
COc1ccccc1CNS(=O)(=O)c1ccc2c(c1)NC(=O)C(C)C(=O)N2 (stereo unspecified) | / | ? | 15%[46.1 µM] | / | /
C=CCc1cccc(C=NNC(=O)CN2CCN(Cc3ccccc3)CC2)c1O | / | ? | 12µM* | / | /
Cc1ccc(S(=O)(=O)NC(=O)Nc2ccc(C)cc2C)cc1 | -7% | / | / | 7 | -14
Oc1ccc(-c2nc3ccccc3s2)c(O)c1 | 0% | ? | 15%[46.1 µM] | 40* | 92*
CCCn1c(SC(C)C(=O)NCC2CCCO2)nc2sc3c(c2c1=O)CCC3 (stereo unspecified) | 5% | -1%[46.1 µM] | -17% | / | /
CCn1c(C)csc1=NC(=O)c1ccccc1 | 30% | ? | ? | 29* | 34*
Cc1ccccc1NC(=O)Cc1ccccc1 | 19% | ? | 4% | -2 | -1
O=C(O)c1cc(N/N=C/c2ccc(N3CCOCC3)s2)ccc1Cl | 1% | 3% | 14% | 45* | 64*
O=[N+]([O-])c1ccc(N/N=C\c2ccccc2OCc2ccccc2)cc1 | -4% | ? | -10% | -3 | -10
COc1ccc(C(=O)OCC(=O)NC(=O)Nc2ccccc2F)c(OC)c1 | 13% | / | / | / | /
CCOCCCn1c(=N)c(C(=O)NC(C)c2ccccc2)cc2c(=O)n3cccc(C)c3nc21 (stereo unspecified) | / | ? | -11%[46.1 µM] | / | /
O=C(CSc1ccc(-c2ccco2)nn1)NCc1ccc(F)cc1 | -3% | 25% | 1% | -1 | -9
COc1cc(/C=N/n2cnnc2)ccc1OCCSc1ccc(C)cc1 | -4% | -2% | 16% | 22* | 34
SMILES | AMA1 RON2 block | MARV entry inh | LASV entry inh | Cycloheximide cs | Shiga inhibitor
CCCCNc1nc(Cl)nc(Nc2ccc(C)cc2)n1 | -8% | -30%[46.1 µM] | -3%[46.1 µM] | / | /
CCN(C(=O)COC(=O)/C(=C/c1ccccc1)n1nnnc1C)C1CCCCC1 | 10% | 13µM* | -8% | / | /
C[C@@H](NC(=O)[C@@H]1CCCN1C(=O)[C@@H]1CCCN1C(=O)c1ccccc1)c1ccccc1 | 0% | / | / | / | /
O=C(NCCc1ccc(Cl)cc1)c1ccc2ccccc2n1 | 0% | -2%[46.1 µM] | -5% | 22* | 70*
CN(CCc1ccccc1)C(=O)c1cc(COc2ccc(F)cc2Cl)on1 | 33% | / | / | 43* | 74*
CCOC(=O)c1cc2sccc2n1CC(=O)Nc1ccc2c(c1)OCCO2 | -23% | ? | 8% | 18* | 45
N/C(=N\OC(=O)c1ccncc1)c1cccc([N+](=O)[O-])c1 | -1% | ? | ? | 27* | /
COc1cccc2cc(C(=O)Nc3ccc(CC(=O)O)cc3)c(=O)oc12 | / | 10µM* | ? | / | /
CN(C)S(=O)(=O)c1cccc(C(=O)Nc2n[nH]c(C(F)(F)F)n2)c1 | 52% | -1%[46.1 µM] | 4% | -4 | 0
O=C(NCc1ccco1)c1nc2c(nnn2Cc2ccccc2Cl)c(=O)[nH]1 | 19% | ? | 13µM* | -5 | -10
Cc1nc2cc(NC(=O)N3c4ccccc4CC3C)ccc2n1C (stereo unspecified) | -5% | ? | ? | 19* | 33*
Cc1nc2ccc(C(=O)Nc3ccc(N(C)C)cc3)cc2s1 | -26% | 13% | ? | / | /
COc1cc(C(=O)O/N=C(\N)c2cccc([N+](=O)[O-])c2)cc(OC)c1OC | 14% | -1% | -15% | 6 | 8
CC(=O)Nc1ccc(/C=C/C(=O)c2ccc3c(c2)OCCO3)cc1 | -4% | 1%[46.1 µM] | -25% | 23* | 45*
CCOC(=O)N/N=C/c1ccc(F)cc1F | -10% | ? | 9% | 30* | 57*
CSc1ccc(C(=O)N2CCc3ccc(NC(=O)c4ccccn4)cc3C2)cc1 | 18% | ? | ? | 58* | 107*
CC(=O)Nc1ccccc1-c1nc2ccccc2n(CC(=O)Nc2cccc(C)c2C)c1=O | / | 9%[46.1 µM] | -14%[46.1 µM] | / | /
C/C(=N\NC(=O)c1nc2ccccn2c1C)c1ccc2c(c1)OCO2 | -1% | ? | 6% | 19* | 42
COC(=O)C(Cc1ccccc1)NS(=O)(=O)c1cc(Br)ccc1Br (stereo unspecified) | / | / | / | 8 | -5
O=C(Cn1cnc2ccccc21)OCC(=O)N1CCc2ccccc2C1 | -13% | 5% | 6% | 2 | 7
COc1ccc(CN2CCN(CCSc3ccc(C)cc3)CC2)c(OC)c1OC | ? | / | / | -1 | -3
Clc1ccc(C(c2ccccc2)N2CCNCC2)cc1 (stereo unspecified) | 1% | ? | -13% | -6 | -14
COc1cccc(C(=O)Nc2cccc(-c3cn4c(C)csc4n3)c2)c1OC | / | / | 16%[46.1 µM] | / | /
Cc1c(Cl)cccc1NC(=O)COC(=O)c1c2c(nc3ccccc13)CCN(Cc1ccccc1)C2 | -8% | 2.6µM* | ? | 1 | 8
Oc1ccccc1/C=N/Nc1ncc(Br)cn1 | 29% | -24% | -5% | 66* | 74*
CC(C)n1cnc2c(oc3ccccc32)c1=O | 8% | ? | ? | 32* | 67*
Cc1[nH]cnc1C(=O)N/N=C/c1ccc([N+](=O)[O-])s1 | 63% | ? | -10%[46.1 µM] | 24* | 55*
O=C(Nc1ccc(Br)cc1F)c1ncoc1-c1ccco1 | / | / | 4%[46.1 µM] | / | /
Cc1ccnc2nc(C(=O)NC3=NCCS3)nn12 | -4% | 7% | 0% | 3 | 12
